The test system of assay [1] is Wnt5a (protein binding on small-molecule microarray). The assay is described as follows: Wnt5a binders on small-molecule microarray, primary screen, biophysical, 635/667 nm fluorescence (AID 1142).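 Note: fluorescence read at 667 nm with signal to noise per printed feature.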 Conditions: 635 nm fluorescence, higher = more signal.
Assay [2] can be described thus: cell viability in Huh7 cells, primary screen, cytotoxicity control for HCV replication inhibitor project, CellTiter-Glo luminescence, basal, 48 h (AID 1143).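 Note: Huh7 hepatoma cells carrying a hepatitis C replication reporter with no stimulus; test concentration not given here.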 Conditions: Huh7 HCV replicon, CellTiter-Glo luminescence, 48 h, higher = more signal, called active from +8 up or from −8 down unless noted.
Assay [3] can be described thus: P. aeruginosa biofilm formation inhibitors, primary screen, PAO1 strain, BacTiter-Glo luminescence, LB-PBS (AID 1144). Conditions: 12 h, higher = more signal.
The nature of assay [4]: CREB reporter modulators without forskolin, primary screen, cell-based, PC12, CRE-LacZ reporter, unstimulated (AID 1145). To be noted: no forskolin, luminescence, 4.5 h; higher = more signal, called active from +8 up or from −8 down unless noted.
Assay [5] is described as follows: CREB reporter modulators under forskolin, primary screen, cell-based, PC12, CRE-LacZ reporter, forskolin-stimulated (AID 1146).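 Note: PC12 cells with 6xCRE LacZ reporter stimulated by forskolin 10 µM; beta-galactosidase reporter signal reflecting CREB driven transcription.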 Conditions: luminescence, 4.5 h; higher = more signal, called active from +8 up or from −8 down unless noted.
The target in assay [6] is Streptavidin (Streptomyces avidinii) (UniProt P22629). The assay is described as follows: streptavidin binders on small-molecule microarray, primary screen, artefact control for SMM compound annotation, biophysical, 635/667 nm fluorescence (AID 1147).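 Note: signal reflects streptavidin binding to arrayed compounds as a control protein.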 To be noted: streptavidin binding, higher = more signal.
Sequence of Streptavidin (Streptomyces avidinii) (P22629 whole entry, looked up): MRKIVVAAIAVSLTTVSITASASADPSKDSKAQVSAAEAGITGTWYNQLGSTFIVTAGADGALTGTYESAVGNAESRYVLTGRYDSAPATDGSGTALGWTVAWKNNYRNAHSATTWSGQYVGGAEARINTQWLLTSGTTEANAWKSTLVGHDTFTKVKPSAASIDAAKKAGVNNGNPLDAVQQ
The nature of assay [7]: small-molecule binders of probe aInhba, primary screen, biochemical, small-molecule microarray, 635/667 nm fluorescence (AID 1148).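 Note: score merges 667nm spot fluorescence with signal-to-noise for antibody binding to printed compounds.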 To be noted: higher = more signal; small-molecule microarray, probe aInhba, fluorescence unless noted.
The target in assay [8] is Torsin-1A (Homo sapiens) (UniProt O14656). As to the kind of experiment: torsin A binders from cell lysate, primary screen, small-molecule microarray, wild-type, 635/667 nm (AID 1149). Conditions: COS7 hTOR1A-WT lysate, 635 nm fluorescence, higher = more signal.
Sequence of Torsin-1A (Homo sapiens) (O14656 whole entry, looked up): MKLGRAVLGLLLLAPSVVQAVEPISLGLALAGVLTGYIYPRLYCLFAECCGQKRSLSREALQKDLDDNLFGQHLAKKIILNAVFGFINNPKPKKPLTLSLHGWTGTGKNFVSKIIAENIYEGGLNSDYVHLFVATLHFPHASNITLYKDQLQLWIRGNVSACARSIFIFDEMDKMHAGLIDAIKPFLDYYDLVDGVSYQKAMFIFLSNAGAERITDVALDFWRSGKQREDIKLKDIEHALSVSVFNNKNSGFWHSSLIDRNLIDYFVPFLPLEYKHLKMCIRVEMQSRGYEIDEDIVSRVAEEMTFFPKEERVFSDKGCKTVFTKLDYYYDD
For assay [9] the target is unchanged. As to the kind of experiment: small-molecule binders of mutant TOR1A in lysate, primary screen, cell lysate, small-molecule microarray, COS7 lysate, 635/667 nm fluorescence (AID 1150).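 Note: score pools 667 nm emission and signal to noise measuring lysate protein binding.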 Conditions: COS7 hTOR1A mutant lysate, 635 nm fluorescence, higher = more signal.
Assay [10] relates to Sonic hedgehog protein (Shh). The assay is described as follows: small-molecule binders of Shh protein, primary screen, biochemical, small-molecule microarray, 635/667 nm fluorescence (AID 1151).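 Note: Shh protein binding to compounds spotted on small-molecule microarray slides; score combines spot fluorescence intensity with signal-to-noise across triplicate slides.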 To be noted: small-molecule microarray binding, 635 nm fluorescence; higher = more signal.
Assay [11] is described as follows: E. coli DRC41 culture turbidity changes, primary screen, E. coli filamentation inducer project, strain DRC41, OD650, 48 h (AID 1152).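 Note: E. coli MC1000 strain DRC41 lacking acrAB efflux pump and sulA.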 To be noted: E. coli DRC41 (acrAB sulA); higher = more signal, called active from +8 up or from −8 down unless noted.
Assay [12] in a line: small-molecule binders of probe aLefty1, primary screen, biochemical, small-molecule microarray, 635/667 nm fluorescence (AID 1153).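 Note: score merges spot fluorescence with signal-to-noise ratio from the scanned slide images.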 Conditions: higher = more signal; small-molecule microarray, probe aLefty1, fluorescence unless noted.
Assay [13] in a line: PSAC antagonists in infected red cells, primary screen, cell-based, P. falciparum Indochina, OD700, 1 h (AID 1154). To be noted: P. falciparum Indochina infected RBC osmotic lysis; higher = more signal, called active from +8 up or from −8 down unless noted.
Assay [14] in a line: PSAC antagonists in infected red cells, primary screen, cell-based, P. falciparum Indochina, OD700, 2 h (AID 1155).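 Note: lysis reports solute entry through the parasite surface anion channel PSAC; channel blockers reduce lysis of infected cells.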 To be noted: P. falciparum Indochina infected erythrocytes, osmotic lysis OD700; higher = more signal, called active from +8 up or from −8 down unless noted.
Assay [15] can be described thus: osmotic lysis modulators in infected erythrocytes, primary screen, PSAC antagonist project, cell-based, P. falciparum Indochina, OD700, 3 h (AID 1156). Conditions: higher = more signal, called active from +8 up or from −8 down unless noted.
Assay [16] in a line: PSAC antagonists in infected red cells, primary screen, cell-based, P. falciparum Indochina, OD700, 18 h (AID 1157). Conditions: P. falciparum Indochina infected erythrocytes, osmotic lysis OD700, 18 h; higher = more signal, called active from +8 up or from −8 down unless noted.
The nature of assay [17]: modulators of S6 phosphorylation in cells, primary screen, cell-based, A549, cytoblot, luminescence, serum-stimulated (AID 1158).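 Note: serum-stimulated A549 lung adenocarcinoma cells; signal is phosphorylated S6 detected by cytoblot immunostaining with HRP secondary.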 Conditions: A549 phospho-S6 cytoblot, 5 h, higher = more signal.
For assay [18], the target named is NADPH oxidase 2 (Homo sapiens) (UniProt P04839). The assay is described as follows: NOX2-dependent H2O2 signal modulators, primary screen, NOX inhibitor project, cell-based, HEK293-NOX2, PMA-stimulated, Amplex Red fluorescence (AID 1159). Note: test concentration not given here. Conditions: 45 min; higher = more signal, called active from +8 up or from −8 down unless noted.
Sequence of NADPH oxidase 2 (Homo sapiens) (P04839 whole entry, looked up): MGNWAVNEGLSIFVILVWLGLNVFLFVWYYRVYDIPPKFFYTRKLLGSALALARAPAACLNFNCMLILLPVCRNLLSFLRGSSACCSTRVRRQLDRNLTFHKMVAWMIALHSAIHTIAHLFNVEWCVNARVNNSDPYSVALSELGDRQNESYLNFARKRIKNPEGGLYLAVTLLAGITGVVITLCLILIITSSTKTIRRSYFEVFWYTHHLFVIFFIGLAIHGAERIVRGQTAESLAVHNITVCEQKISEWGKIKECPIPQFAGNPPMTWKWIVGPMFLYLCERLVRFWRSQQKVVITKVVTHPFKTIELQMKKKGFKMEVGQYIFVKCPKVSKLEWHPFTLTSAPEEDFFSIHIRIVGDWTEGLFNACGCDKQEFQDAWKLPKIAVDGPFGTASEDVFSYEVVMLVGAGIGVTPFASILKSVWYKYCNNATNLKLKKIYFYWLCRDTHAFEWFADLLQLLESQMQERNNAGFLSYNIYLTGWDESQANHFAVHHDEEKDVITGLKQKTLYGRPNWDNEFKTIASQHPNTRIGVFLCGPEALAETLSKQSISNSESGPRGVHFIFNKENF
Assay [19] concerns the target NADPH oxidase 4 (Homo sapiens) (UniProt Q9NPH5). As to the kind of experiment: NOX4-dependent H2O2 signal modulators, primary screen, NOX inhibitor project, cell-based, HEK293-NOX4, tetracycline-induced, Amplex Red fluorescence (AID 1160). Conditions: 45 min; higher = more signal, called active from +8 up or from −8 down unless noted.
Assay [20] deals with NADPH oxidase 5 (Homo sapiens) (UniProt Q96PH1). As to the kind of experiment: NOX5-dependent H2O2 signal modulators, primary screen, NOX inhibitor project, cell-based, HEK293-NOX5, Amplex Red fluorescence (AID 1161). Conditions: HEK293-NOX5, ionomycin, 45 min, higher = more signal.
Sequence of NADPH oxidase 5 (Homo sapiens) (Q96PH1 whole entry, looked up): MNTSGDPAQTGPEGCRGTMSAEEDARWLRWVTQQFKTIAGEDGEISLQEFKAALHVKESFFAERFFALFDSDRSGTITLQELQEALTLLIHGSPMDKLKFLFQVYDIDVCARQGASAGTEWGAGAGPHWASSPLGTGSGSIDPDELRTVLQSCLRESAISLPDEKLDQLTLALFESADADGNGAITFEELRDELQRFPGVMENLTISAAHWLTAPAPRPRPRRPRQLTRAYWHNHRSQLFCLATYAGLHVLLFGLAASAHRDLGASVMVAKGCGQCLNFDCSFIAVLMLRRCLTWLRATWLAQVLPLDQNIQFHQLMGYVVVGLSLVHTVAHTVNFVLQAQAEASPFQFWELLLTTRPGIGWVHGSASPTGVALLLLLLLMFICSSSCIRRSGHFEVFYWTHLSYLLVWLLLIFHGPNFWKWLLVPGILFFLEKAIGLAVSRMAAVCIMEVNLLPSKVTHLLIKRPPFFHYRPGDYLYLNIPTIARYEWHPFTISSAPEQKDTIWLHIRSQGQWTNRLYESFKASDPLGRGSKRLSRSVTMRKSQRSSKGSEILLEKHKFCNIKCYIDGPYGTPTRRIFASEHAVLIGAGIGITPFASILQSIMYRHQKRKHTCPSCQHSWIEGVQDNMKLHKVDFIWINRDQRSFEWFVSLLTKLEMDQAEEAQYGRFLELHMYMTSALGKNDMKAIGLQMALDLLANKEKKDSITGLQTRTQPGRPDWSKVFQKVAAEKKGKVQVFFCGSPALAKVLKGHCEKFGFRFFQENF

Several values for one entry are separate records, joined by “and”; a condition that tells them apart may be missing. Identical values can stand only once. Activity calls are given as the source filed them. Unless noted, the rule behind the calls is not given here.

Sequence of NADPH oxidase 4 (Homo sapiens) (Q9NPH5 whole entry, looked up): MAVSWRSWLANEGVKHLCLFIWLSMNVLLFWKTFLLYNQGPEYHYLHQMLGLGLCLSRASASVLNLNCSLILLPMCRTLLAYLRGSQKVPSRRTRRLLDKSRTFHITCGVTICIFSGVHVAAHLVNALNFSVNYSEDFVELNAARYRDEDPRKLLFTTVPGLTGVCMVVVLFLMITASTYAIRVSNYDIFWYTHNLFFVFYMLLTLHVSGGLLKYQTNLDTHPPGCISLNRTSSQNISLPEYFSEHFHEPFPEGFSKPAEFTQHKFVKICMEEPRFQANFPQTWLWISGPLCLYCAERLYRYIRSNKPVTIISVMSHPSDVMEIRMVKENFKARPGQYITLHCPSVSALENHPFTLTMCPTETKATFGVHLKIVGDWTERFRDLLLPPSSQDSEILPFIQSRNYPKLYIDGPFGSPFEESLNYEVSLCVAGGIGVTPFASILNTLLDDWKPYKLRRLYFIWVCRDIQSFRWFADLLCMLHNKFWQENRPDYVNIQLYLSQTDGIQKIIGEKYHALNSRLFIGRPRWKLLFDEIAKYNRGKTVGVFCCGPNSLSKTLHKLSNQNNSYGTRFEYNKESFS

In the case of `CN1CCc2nc(CO)c(CO)cc2C1`, the composite z-score in assay [1] was 0.233; in [6], 0.0991; in assay [7], 0.0442; in assay [8], -0.0701; in assay [9], 0.557; in assay [10] it was 0.424. The same molecule registered a composite z-score in assay [12] of 0.0504. In addition, the z-score in [2] is -0.0958 (inactive); in assay [3], 0.424 (inactive); in [4], 1.37 (inactive); in [5], -0.0826 (inactive); in assay [11], 0.0958 (inactive); in assay [13] it was 0.297 (inactive). Moreover, the z-score in [14] was 0.538 (inactive); in assay [15], -0.508 (inactive); in assay [16], 0.101 (inactive); in assay [17] it was -0.121; in assay [18], 1.62 (inactive); in assay [19] it was -1.25 (inactive). Also, the z-score in assay [20] is -0.795.
For the molecule `COC(=O)NCC=Cc1nc(CCC=CC(=O)O[C@H]2CC3CC(=O)O[C@@H](C=CCC(C)C)C[C@@H]4CC[C@H](C)[C@@H](C[C@@H](OC)C[C@H](C2)O3)O4)co1`, the composite z-score in assay [1] was -0.335; in assay [6], -0.875; in [7], -0.159; in assay [8], -0.429; in [9], -0.653; in assay [10], 0.0788. For the same molecule, the composite z-score in assay [12] was -0.213. In addition, the z-score was -3.73 (inactive) in assay [2]; 0.881 (inactive) in [3]; 0.106 (inactive) in assay [4]; -1.96 (inactive) in assay [5]; -0.0987 (inactive) in [11]; 0.465 (inactive) in assay [13]. For the same molecule, the z-score was 0.0987 (inactive) in assay [14]; -0.0546 (inactive) in assay [15]; -0.195 (inactive) in assay [16]; -0.975 in [17]; 0.902 (inactive) in assay [18]; 0.594 (inactive) in assay [19]. The molecule also displayed a z-score in assay [20] of -0.00689.
Consider `CC1N(P(=O)(c2ccccc2)c2ccccc2)CC(O)(c2ccccc2)CC12CC2` (stereo not given), for which the composite z-score in [1] was -0.025 and -0.0606; in [6], -0.586 and 0.107; in [7], -0.0589 and 0.475; in [8], -1.12 and -0.311; in assay [9], 0.699 and 0.319; in [10], -0.649 and -1.4. In addition, the composite z-score in [12] was -0.103 and 0.607. Further, the z-score in assay [2] was -0.601 (inactive) and -2.65 (inactive); in assay [3], 0.693 (inactive) and 0.00162 (inactive); in assay [4], 0.0075 (inactive) and -0.179 (inactive); in assay [5] it was 0.84 (inactive) and 0.498 (inactive); in [11], -1.36 (inactive) and -1.82 (inactive); in assay [13], 0.232 (inactive) and 0.667 (inactive). Further, the z-score in [14] was -0.0745 (inactive); in assay [15] it was 0.716 (inactive) and 0.248 (inactive); in [16], 0.593 (inactive) and 0.642 (inactive); in assay [17] it was -0.259 and -0.209; in [18], -0.427 (inactive) and -1.04 (inactive); in assay [19], -1.52 (inactive) and -0.626 (inactive). Moreover, the z-score in assay [20] is -3.13 and -2.02.
On to `C[C@@H]1Cc2c(cnc3c2CN(C)CC3)CO1`, for which the composite z-score in assay [1] was 0.0844; in [6], -0.179; in assay [7], -0.0523; in assay [8] it was 0.742; in assay [9], 1.12; in [10], 1.71. Moreover, the composite z-score in [12] was -0.152. Besides, the z-score is -1.38 (inactive) in [2]; -0.181 (inactive) in assay [3]; -0.258 (inactive) in assay [4]; -1.05 (inactive) in [5]; -0.397 (inactive) in [11]; -0.0969 (inactive) in assay [13]. For the same molecule, the z-score was -0.0787 (inactive) in assay [14]; 0.123 (inactive) in assay [15]; 0.0517 (inactive) in assay [16]; -0.0609 in assay [17]; 1.5 (inactive) in [18]; 0.188 (inactive) in [19]. The z-score in assay [20] was -0.719.
Turning to `O=P(c1ccccc1)(c1ccccc1)N1CC2(CC2)CC(O)(c2ccccc2)C1` (stereo not given), the composite z-score in [1] is 0.323; in [6] it was 0.386; in assay [7] it was 0.309; in assay [8], -0.316; in [9] it was -0.276; in assay [10], -1.05. The composite z-score in assay [12] was found to be 0.276. Also, the z-score in assay [2] is -1.55 (inactive); in assay [3], 0.525 (inactive); in assay [4] it was 0.204 (inactive); in [5] it was -0.927 (inactive); in [11], -1.16 (inactive); in assay [13], 0.492 (inactive). The z-score was 0.585 (inactive) in [14]; 0.483 (inactive) in assay [15]; 0.741 (inactive) in [16]; 0.0869 in assay [17]; -0.356 (inactive) in assay [18]; -0.976 (inactive) in assay [19]. This molecule had a z-score in assay [20] of -2.94.
As to `COC(=O)C1(C)C=C2C(=C(C)C(=O)C2C)CN1` (stereo not given), the composite z-score in assay [1] was -0.163; in [6], -0.164; in assay [7], 0.0442; in [8] it was 0.219; in [9], -0.186; in [10] it was -0.473. In assay [12], the composite z-score worked out at 0.257. For the same molecule, the z-score in assay [2] is 0.0631 (inactive); in assay [3], -0.596 (inactive); in assay [4], -0.182 (inactive); in assay [5], 3.71 (inactive); in [11] it was -1.84 (inactive); in assay [13] it was 0.539 (inactive). Also, the z-score in assay [14] was 0.405 (inactive); in assay [15] it was 1.16 (inactive); in assay [16] it was 0.643 (inactive); in assay [17], -0.232; in [18], -0.172 (inactive); in [19] it was -2.31 (inactive). Besides, the z-score in assay [20] was -3.35.
As for `COC(=O)[C@H]1C(=O)c2ccccc2O[C@@](C(=O)OC)(c2ccccc2)[C@@H]1c1ccccc1`, the composite z-score in assay [1] was 0.107; in [6] it was -0.37; in assay [7], 0.177; in assay [8], 0.0049; in assay [9] it was 0.0856; in assay [10] it was 0.0053. The molecule further registered a composite z-score in assay [12] of -0.199. The z-score in assay [2] was -1.35 (inactive); in assay [3], 0.352 (inactive); in assay [4], -0.523 (inactive); in assay [5] it was 1.24 (inactive); in [11], 0.0473 (inactive); in [13], 0.251 (inactive). The z-score in [14] was -0.528 (inactive); in [15], -0.591 (inactive); in assay [16], -0.56 (inactive); in [17], -0.651; in assay [18] it was 1.19 (inactive); in assay [19], 0.752 (inactive). For the same molecule, the z-score in assay [20] stood at 0.627.
`COC(=O)[C@@]1(Cc2ccccc2)[C@H]2c3cc(C(=O)N(C)C)n(C)c3C[C@H]2CN1C(=O)c1ccccc1`: the composite z-score in [1] is 0.253; in assay [6], 1.78; in assay [7], 0.0091; in assay [8] it was 0.0264; in [9], 1.51; in [10] it was -0.916. In addition, the composite z-score in assay [12] was determined as 0.113. The z-score was -0.782 (inactive) in [2]; 0.323 (inactive) in assay [3]; 0.194 (inactive) in assay [4]; 0.189 (inactive) in [5]; -0.741 (inactive) in assay [11]; 1.24 (inactive) in assay [13]. Also, the z-score in [14] is 0.373 (inactive); in assay [15], 0.747 (inactive); in assay [16], 0.617 (inactive); in assay [17] it was 0.553; in assay [18], 0.294 (inactive); in assay [19] it was -0.0833 (inactive). In assay [20], this molecule yielded a z-score of -2.5.

The values above are taken from PubChem BioAssay.
